Results on 14 molecules are retold here after PubChem BioAssay (NCI).

Compounds without any hit were thinned out: in the full panel of roughly 83,000, 20% have a hit.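 Assay: single dose, 48 h. Readout: percent growth (0 = no net growth; negative = cell death). Active: <10.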 Values without a mark were called inactive. Active and inactive are the calls of the source.

Common to all, as to experiment: NCI-60 one-dose screen, 48 h (100 = growth as untreated, 0 = no growth, -100 = all killed)
Conditions in all cases: 10 µM unless noted

In test [1] the test system is SK-MEL-2 melanoma.
Test [2] relates to EKVX NSCLC.
Test [3] relates to SN12C renal.
The subject of test [4] is UO-31 renal.
In test [5] the test system is TK-10 renal.
Test [6] deals with ACHN renal.
Test [7] has as its system CAKI-1 renal.
The test system of test [8] is A498 renal.
Test [9] has as its system CCRF-CEM leukemia.
In test [10] the test system is MOLT-4 leukemia.

In the case of `Cn1cc(-c2cc(N)n3nc(-c4cn(C)c5ccccc45)cc3n2)c2ccccc21`, the growth in test [1] is 119%; in test [2] it was 96%; in test [3], 88.6%; in test [4], 85.9%; in [5] it was 99.3%; in [6] it was 94.8%. The growth is 94.6% in test [7], 77.8% in test [8], 24.9% in test [9] and 49.8% in [10].

As to `NC(N)=Nc1ccc(Oc2cccc(Nc3ccc(Br)c(C(F)(F)F)c3)c2)cc1`, the growth is 35.6% in [1]; 25.5% in [2]; -21.3% (active) in [3]; 75.2% in [4]; 54.9% in [5]; 68.3% in [6]. In addition, the growth in test [7] was 39.8%; in [8], 0.698% (active); in [10], 9.79% (active).

Regarding `Cc1cc(S(=O)(=O)N(C)C)cc(NCC(=O)NC(=O)NCC(C)C)c1C`, the growth is 105% in test [1]; 63.1% in test [2]; 87.9% in test [3]; 57.1% in [4]; 68.2% in test [5]; 94.4% in [6]. Besides, the growth in test [7] is 64.3%; in test [8] it was 51.7%; in [10], 96.1%.

For `CNC(=O)c1cc(N2CCc3cc(NC(=O)Nc4ccc(Cl)c(C(F)(F)F)c4)ccc32)ccn1`, the growth in test [1] is 88.5%; in [2], 55.1%; in [3], 65.2%; in test [4] it was 68.4%; in test [5], 86.6%; in test [6], 38.1%. Besides, the growth in test [7] was 53.9%; in test [8], 80.3%; in [9] it was 48.4%; in test [10] it was 35.6%.

Consider `CNC(=O)c1c(NC(=O)c2ccccc2C(F)(F)F)sc2c1CCC(=O)C2`, for which the growth is 88.1% in test [1]; 23.9% in test [2]; 62.1% in test [3]; 3.82% (active) in [4]; 26.2% in test [5]; 9.31% (active) in [6]. Besides, the growth in test [7] was 0.09% (active); in test [8] it was 80.4%; in [9], 11.9%; in test [10], 18.3%.

For `Nc1nc(Nc2ccccc2SSc2ccccc2Nc2nc(N)nc(-c3ccccc3)n2)nc(-c2ccccc2)n1`, the growth is 106% in [1]; 47.1% in test [2]; 77.8% in test [3]; -12.6% (active) in test [4]; 101% in test [5]; 55.8% in test [6]. The results for the growth in test [7], in test [8] and in test [10] were 25.2%, 78.7% and 50.7%, respectively.

For `Cc1[nH]c(C(=O)Nc2ccccc2OCc2cccc(C(=O)N3CCC[C@@H](N)C3)c2)c(Cl)c1Cl`, the growth in [1] was -74.1% (active); in test [2], -93.4% (active); in [3] it was -79.4% (active); in [4], -89.5% (active); in test [5], -90.2% (active); in test [6] it was -96.4% (active). The growth was -92.8% (active) in [7], 56.2% in test [8], -26.6% (active) in test [9] and -55.2% (active) in [10].

On to `Cc1noc(C)c1CSc1nc2ccccc2n1-c1ccccc1`, for which the growth in test [1] is 107%; in test [2] it was 65.2%; in test [3], 81.4%; in test [4], 48.8%; in [5], 58.9%; in test [6], 96.1%. In addition, the growth was 41.6% in test [7], 48.1% in test [8] and 97% in test [10].

As to `Cc1nn(-c2ccccc2)c2ncnc(N/N=C/c3ccccc3O)c12`, the growth in test [1] was 35.4%; in test [2] it was 23.7%; in [3], 8.87% (active); in test [4], -25.8% (active); in test [5], 40.6%; in [6], 3.52% (active). In addition, the growth in test [7] is 3.12% (active); in [8] it was 58.4%; in test [9] it was 8.92% (active); in test [10] it was 14.3%.

With `COc1cc(Cn2cc3c(c2)-c2onc(CN4CCOCC4)c2CC3)cc(OC)c1OC`, the growth in [1] was 104%; in test [2], 83%; in test [3] it was 95.5%; in [4], 78.7%; in test [5], 107%; in [6], 99.5%. The growth was 94.7% in test [7], 114% in test [8], 96.9% in test [9] and 98.3% in [10].

For `Cc1cc(C)n(C(=O)c2sc(=S)n(-c3ccccc3)c2N=Nc2c(N)n[nH]c2N)n1`, the growth in test [1] was 110%; in test [2], 102%; in test [3] it was 105%; in test [4], 84.8%; in [5], 122%; in test [6], 102%. The growth is 98.9% in test [7], 92.8% in test [8], 95.5% in test [9] and 105% in test [10].

As for `COc1ccc2[nH]cc(-c3csc4nc(-c5ccccc5)cn34)c2c1`, the growth in test [1] was -5.6% (active); in [2], 35.8%; in [3] it was 40.2%; in [4] it was 33.2%; in test [5], 75.6%; in test [6], 38.6%. Moreover, the growth in [7] is 26.3%; in test [8] it was -19.7% (active); in [9], 16.2%; in test [10], 19.7%.

In the case of `COc1ccc(S(=O)(=O)NCCCNc2nccc(-c3cn(C(C)(C)C)nc3-c3ccc(Cl)c(OC)c3)n2)cc1`, the growth in test [1] is 89.7%; in [2], 47.2%; in test [3] it was 57.1%; in [4] it was 44.5%; in [5], 60.3%; in test [6] it was 84.6%. Besides, the growth was 25.5% in test [7], 58.7% in test [8] and 60.6% in [10].

Consider `COc1cc(OC)c(/C=C/S(=O)(=O)Cc2ccc(OC)c(NCC(=O)NO)c2)c(OC)c1`, for which the growth in [1] was 51.1%; in test [2], 34.4%; in test [3], 19.2%; in [4], 35.4%; in [5], 65%; in test [6], 27.9%. Besides, the growth in test [7] was 25.7%; in [8] it was -11.7% (active); in test [9] it was 14.8%; in test [10], 16.5%.
